In PubChem BioAssay (NCI) one finds growth inhibition data, which are given here for ten compounds.

About 79,000 compounds went through this panel and 15% of them were active in at least one assay; those are over-represented in the sample as a whole. Unmarked numbers belong to inactive results. Activity calls are given as the source filed them. Cut-off read from the data, not from the text of the source: active = growth inhibition above about 70%; inactive = the rest.

Test [1] in a line: NCI Yeast Anticancer Drug Screen. Data for the rad50 strain (AID 155).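 Note: 0% = growth of vehicle-only cultures of the same strain.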 Particulars: S. cerevisiae rad50 strain growth inhibition, stronger effect = higher value. In a few lines: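 A DNA repair-deficient yeast mutant serves as the test organism; compound-induced growth inhibition is calculated against vehicle-treated cells.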
The nature of test [2]: NCI Yeast Anticancer Drug Screen. Data for the mec2-1 strain (AID 157). Particulars: S. cerevisiae mec2-1 strain, stronger effect = higher value. In a few lines: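 Growth inhibition is read against vehicle-treated controls after compound exposure of the mec2-1 yeast strain, which is defective in DNA damage repair or cell cycle control.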
Test [3] is described as follows: NCI Yeast Anticancer Drug Screen. Data for the sgs1 mgt1 strain (AID 161).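 Note: 0% = growth of cultures given vehicle only.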 Particulars: S. cerevisiae sgs1 mgt1 strain, stronger effect = higher value. In a few lines:
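Yeast cells carrying a defined DNA-repair defect were exposed to test compounds. Growth inhibition was measured relative to vehicle-treated controls.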

A short description of test [4]: NCI Yeast Anticancer Drug Screen. Data for the cln2 rad14 strain (AID 165).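 Note: 0% = growth equal to vehicle treated cultures.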 The conditions noted are these: S. cerevisiae cln2 rad14 strain, stronger effect = higher value. In a few lines:
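Growth inhibition, relative to vehicle-treated controls, is the read-out. The test organism is a yeast strain with defined genetic alterations, cln2 rad14.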

Test [5] in a line: NCI Yeast Anticancer Drug Screen. Data for the bub3 strain (AID 167). Particulars: S. cerevisiae bub3 mutant strain, stronger effect = higher value. In a few lines:
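Inhibition values come from growth of compound-treated mutant yeast normalised to vehicle-treated controls.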

A short description of test [6]: NCI Yeast Anticancer Drug Screen. Data for the mlh1 rad18 strain (AID 175). Particulars: S. cerevisiae mlh1 rad18 strain growth inhibition, stronger effect = higher value. In a few lines: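 Cells of a genetically altered yeast strain, deficient in DNA damage repair, were treated with compound. Their growth was then compared with that of vehicle-treated cultures to give inhibition.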

Where [7] appears, read: at 5.0 µM (retest, dose inferred, filed as 0.5).
The mark [8] stands for this setting: at 50.0 µM (retest, dose inferred, filed as 5.0).

As to `O=C(Nc1ccc(C(=O)Nc2ccc3c(O)cc(S(=O)(=O)O)cc3c2)cc1)c1ccccc1`, the growth inhibition was 0% in test [1] (setting [7]); -2% in test [1] (setting [8]); 25.8% in test [1] (at 50.0 µM); 2% in test [2] (setting [7]); 34% in test [2] (setting [8]); -5.7% in test [2] (at 50.0 µM). The growth inhibition in test [3] (setting [7]) was 2%; in test [3] (setting [8]) it was 21%; in test [3] (at 50.0 µM) it was 25.8%; in test [4] (setting [7]), 1%; in test [4] (setting [8]), -13%; in test [4] (at 50.0 µM) it was 1.4%. Further, the growth inhibition is 0% in test [5] (setting [7]); -6% in test [5] (setting [8]); 1.15% in test [5] (at 50.0 µM); 19% in test [6] (setting [7]); 6% in test [6] (setting [8]); 47% in test [6] (at 50.0 µM).

For the compound `O=C(O)C1OC(Oc2ccc3oc4ccccc4c(=O)c3c2)C(O)C(O)C1O` (stereo not given), the growth inhibition in test [1] (setting [7]) is -23%; in test [1] (setting [8]) it was 91% (active); in test [1] (at 50.0 µM) it was 48.8%; in test [2] (setting [7]) it was 3%; in test [2] (setting [8]), 33%; in test [2] (at 50.0 µM), 40.2%. The growth inhibition is -1% in test [3] (setting [7]); 48% in test [3] (setting [8]); 30.8% in test [3] (at 50.0 µM); 4% in test [4] (setting [7]); 15% in test [4] (setting [8]); 56.5% in test [4] (at 50.0 µM). Also, the growth inhibition in test [5] (setting [7]) is 10%; in test [5] (setting [8]), 64%; in test [5] (at 50.0 µM) it was 47.1%; in test [6] (setting [7]), 7%; in test [6] (setting [8]), 39%; in test [6] (at 50.0 µM), 57.9%.

On to `COC(=O)C1(NC(=O)C(CC(=O)OCc2ccccc2)NC(=O)OCc2ccccc2)CCCCCC1` (stereo not given), for which the growth inhibition in test [1] (setting [7]) is 3%; in test [1] (setting [8]), 30%; in test [1] (at 50.0 µM), 63%; in test [2] (setting [7]) it was -1%; in test [2] (setting [8]), 41%; in test [2] (at 50.0 µM), 8.9%. For the same compound, the growth inhibition in test [3] (setting [7]) is -12%; in test [3] (setting [8]), 25%; in test [3] (at 50.0 µM), 50.3%; in test [4] (setting [7]), -2%; in test [4] (setting [8]), 47%; in test [4] (at 50.0 µM) it was 71.5% (active). The growth inhibition in test [5] (setting [7]) was -22%; in test [5] (setting [8]), 66%; in test [5] (at 50.0 µM), 56.8%; in test [6] (setting [7]), -3%; in test [6] (setting [8]), 64%; in test [6] (at 50.0 µM), 59.1%.

`COc1ccc(N)c([N+](=O)[O-])c1`: the growth inhibition in test [1] (setting [7]) was -5%; in test [1] (setting [8]), 13%; in test [1] (at 50.0 µM), 41.8%; in test [2] (setting [7]), 1%; in test [2] (setting [8]) it was 23%; in test [2] (at 50.0 µM), 58%. Also, the growth inhibition in test [3] (setting [7]) was -2%; in test [3] (setting [8]), 12%; in test [3] (at 50.0 µM) it was 69.5%; in test [4] (setting [7]), -1%; in test [4] (setting [8]), 10%; in test [4] (at 50.0 µM), 39%. The growth inhibition in test [5] (setting [7]) is 2%; in test [5] (setting [8]) it was 30%; in test [5] (at 50.0 µM), 48.9%; in test [6] (setting [7]), -4%; in test [6] (setting [8]), 31%; in test [6] (at 50.0 µM), 27.9%.

As to `O=C(O)CCCNc1ncc2c(n1)-c1ccccc1OC2`, the growth inhibition in test [1] (setting [7]) is 19%; in test [1] (setting [8]), 7%; in test [1] (at 50.0 µM), 65.5%; in test [2] (setting [7]), 11%; in test [2] (setting [8]), 9%; in test [2] (at 50.0 µM), 51%. In addition, the growth inhibition in test [3] (setting [7]) was 8%; in test [3] (setting [8]) it was 12%; in test [3] (at 50.0 µM), -3.35%; in test [4] (setting [7]) it was 20%; in test [4] (setting [8]) it was 15%; in test [4] (at 50.0 µM), -26%. Besides, the growth inhibition was 14% in test [5] (setting [7]); 8% in test [5] (setting [8]); -22.9% in test [5] (at 50.0 µM); 12% in test [6] (setting [7]); 9% in test [6] (setting [8]); -9.3% in test [6] (at 50.0 µM).

Turning to `Cn1cc(-c2c3c(cc4c2OCO4)OCO3)c2ccccc21`, the growth inhibition is 4% in test [1] (setting [7]); 99% (active) in test [1] (setting [8]); 99.2% (active) in test [1] (at 50.0 µM); -3% in test [2] (setting [7]); 98% (active) in test [2] (setting [8]); 99.2% (active) in test [2] (at 50.0 µM). For the same compound, the growth inhibition in test [3] (setting [7]) is 2%; in test [3] (setting [8]), 99% (active); in test [3] (at 50.0 µM), 99.3% (active); in test [4] (setting [7]) it was -9%; in test [4] (setting [8]) it was 96% (active); in test [4] (at 50.0 µM), 98.8% (active). Also, the growth inhibition in test [5] (setting [7]) is -2%; in test [5] (setting [8]) it was 99% (active); in test [5] (at 50.0 µM) it was 99.2% (active); in test [6] (setting [7]) it was -1%; in test [6] (setting [8]), 99% (active); in test [6] (at 50.0 µM) it was 99.3% (active).

With `S=C(NCCc1ccccc1)N/N=C/c1ccc(Cl)cc1`, the growth inhibition in test [1] (setting [7]) was 52%; in test [1] (setting [8]), 57%; in test [1] (at 50.0 µM) it was 85.7% (active); in test [2] (setting [7]), 36%; in test [2] (setting [8]), 54%; in test [2] (at 50.0 µM), 74.3% (active). Further, the growth inhibition in test [3] (setting [7]) was 54%; in test [3] (setting [8]), 61%; in test [3] (at 50.0 µM), 83.5% (active); in test [4] (setting [7]), 34%; in test [4] (setting [8]), 45%; in test [4] (at 50.0 µM) it was 83% (active). The growth inhibition was 52% in test [5] (setting [7]); 65% in test [5] (setting [8]); 85.6% (active) in test [5] (at 50.0 µM); 61% in test [6] (setting [7]); 67% in test [6] (setting [8]); 80.9% (active) in test [6] (at 50.0 µM).

Consider `O=C(Nc1cc(-c2ccccc2)[nH]n1)c1ccccc1`, for which the growth inhibition was 34% in test [1] (setting [7]); 36% in test [1] (setting [8]); 33.4% in test [1] (at 50.0 µM); 29% in test [2] (setting [7]); 37% in test [2] (setting [8]); 16.1% in test [2] (at 50.0 µM). In addition, the growth inhibition was 38% in test [3] (setting [7]); 58% in test [3] (setting [8]); 23.9% in test [3] (at 50.0 µM); 23% in test [4] (setting [7]); 25% in test [4] (setting [8]); 18% in test [4] (at 50.0 µM). Besides, the growth inhibition in test [5] (setting [7]) was 31%; in test [5] (setting [8]), 73% (active); in test [5] (at 50.0 µM), 56.8%; in test [6] (setting [7]) it was 46%; in test [6] (setting [8]) it was 47%; in test [6] (at 50.0 µM), 23.4%.

With `COc1ccc(C2CC(c3sc(Nc4ccc(C)cc4)nc3C)=NN2)cc1` (stereo not given), the growth inhibition in test [1] (setting [7]) is -1%; in test [1] (setting [8]), 20%; in test [1] (at 50.0 µM) it was 80.3% (active); in test [2] (setting [7]), -33%; in test [2] (setting [8]) it was 60%; in test [2] (at 50.0 µM), 62%. Also, the growth inhibition is -2% in test [3] (setting [7]); 16% in test [3] (setting [8]); 71.4% (active) in test [3] (at 50.0 µM); -1% in test [4] (setting [7]); 38% in test [4] (setting [8]); 69.1% in test [4] (at 50.0 µM). Also, the growth inhibition was -4% in test [5] (setting [7]); 32% in test [5] (setting [8]); 12.2% in test [5] (at 50.0 µM); -2% in test [6] (setting [7]); 31% in test [6] (setting [8]); 59.9% in test [6] (at 50.0 µM).

Turning to `S=C(S)NCCN1CCNC1=S`, the growth inhibition in test [1] (setting [7]) is 10%; in test [1] (setting [8]), 76% (active); in test [1] (at 50.0 µM), 60.4%; in test [2] (setting [7]), 5%; in test [2] (setting [8]), 50%; in test [2] (at 50.0 µM), 60.9%. Further, the growth inhibition is 5% in test [3] (setting [7]); 64% in test [3] (setting [8]); 80% (active) in test [3] (at 50.0 µM); 2% in test [4] (setting [7]); 18% in test [4] (setting [8]); -5.05% in test [4] (at 50.0 µM). Further, the growth inhibition in test [5] (setting [7]) is 14%; in test [5] (setting [8]) it was 95% (active); in test [5] (at 50.0 µM), 63.8%; in test [6] (setting [7]), 7%; in test [6] (setting [8]), 78% (active); in test [6] (at 50.0 µM), 77.1% (active).
